Compound activity: PubChem BioAssay, National Center for Advancing Translational Sciences (NCATS)
This is a sample that favours compounds with a hit; in the whole collection about 19% have one here.
ELG1 repair inh – blocks ELG1-dependent DNA repair in HEK293T cells. HEK293T ELG1-luciferase reporter, luminescence, 16 h; DNA damage induced by 5-fluorouridine. Potency, µM (series often up to 46.1 µM), for the others: top-dose activity change, negative = inhibition, hits mostly inhibitors. hit rate 2.3% among 330,000; note: potency is the fitted concentration of half-maximal effect; nearly all actives have a fitted effect of over 55% in size
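HEK293T cells expressing luciferase-tagged ELG1 (2,000/well) received 5-Fluorouridine plus compound or DMSO for 16 hr at 37 °C. Luciferase was read by ONE-Glo luminescence after 30 min at room temperature.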
TDP1 inh – TDP1 (human) enzyme inhibition | Potency, µM (series often up to 130 µM), without a hit: top-dose activity change, negative = inhibition, hits mostly inhibitors | hit rate 0.28% among 350,000 | Q9NUW8 | recombinant TDP1, AlphaScreen DNA substrate cleavage | AID 485290; note: potency is the fitted concentration of half-maximal effect; nearly all actives have a fitted effect of over 40% in size
Target sequence (Q9NUW8 whole entry, looked up): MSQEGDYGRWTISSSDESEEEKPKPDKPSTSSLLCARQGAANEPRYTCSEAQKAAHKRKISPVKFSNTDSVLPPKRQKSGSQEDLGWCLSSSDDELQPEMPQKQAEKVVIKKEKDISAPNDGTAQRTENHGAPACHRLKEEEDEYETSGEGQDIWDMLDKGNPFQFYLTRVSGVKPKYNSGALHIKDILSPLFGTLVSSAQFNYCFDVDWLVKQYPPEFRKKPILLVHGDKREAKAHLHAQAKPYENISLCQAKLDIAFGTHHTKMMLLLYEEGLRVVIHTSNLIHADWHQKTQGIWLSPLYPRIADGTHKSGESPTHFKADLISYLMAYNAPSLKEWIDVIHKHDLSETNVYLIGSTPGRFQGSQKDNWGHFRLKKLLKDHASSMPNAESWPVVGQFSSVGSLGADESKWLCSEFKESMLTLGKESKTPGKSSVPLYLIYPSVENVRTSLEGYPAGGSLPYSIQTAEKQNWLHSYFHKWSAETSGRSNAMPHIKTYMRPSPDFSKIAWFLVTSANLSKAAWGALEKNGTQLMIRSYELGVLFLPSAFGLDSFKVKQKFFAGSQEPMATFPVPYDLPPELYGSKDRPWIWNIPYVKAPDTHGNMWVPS
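Recombinant E. coli-expressed Tdp1 (1 nM) preincubated with compound 15 min at RT, then 5'-biotin/3'-phosphotyrosine-FITC DNA substrate (15 nM) added for 5 min. AlphaScreen beads (10 ug/ml) added, 10 min RT; tyrosine-FITC cleavage read as signal loss.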
Giardia kill – Giardia lamblia killing | Giardia lamblia trophozoite viability | AID 540267 | hit rate 0.15% among 340,000 | activity change, % at 7.66 µM, hits read low; in the data active = activity change below about -80%; inconclusive = between about -30% and that limit;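 note: parasites exposed to compound for two days anaerobically before the ATP read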
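Luminescent ATP signal served as the viability read-out, measured 15-30 min after adding ATP detection reagent to trophozoites that had been incubated with compounds for 48 hrs at 37 deg C anaerobically at 100 cells/well.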
TDP1 cell CPT – DT40-hTDP1 cell growth loss with CPT; Potency, µM (series often up to 46.2 µM), for inactives: top-dose activity change, negative = growth inhibition, most hits filed as inhibitors; chicken DT40 Tdp1-/-;hTDP1 cells + 20 nM CPT, ATP luminescence, 48 h; hit rate 12% among 420,000; AID 686979; note: potency is the fitted concentration of half-maximal effect; nearly all actives have a fitted effect of over 55% in size
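Chicken DT40 Tdp1-/- cells complemented with human TDP1, 400 cells/well, exposed to compounds plus 20 nM camptothecin for at least 48 h at 37 C; viability read as ATP content by CellTiter-Glo luminescence.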
IL1B secr inh – inflammasome signaling inhibition, IL-1 beta readout | hit rate 4.7% among 360,000 | THP-1 LPS/ATP IL-1B secretion, AlphaLISA, 16 h; stronger effect = lower value | activity change, % at 57.5 µM | AID 743279; in the data active = activity change below about -50%; inconclusive = mostly about -30% to -49%
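THP-1 cells pretreated 1 hr with compounds (up to 57.5 uM final), then stimulated with LPS (250 ng/mL final) plus ATP (1.25 mM final); secreted IL-1B measured by AlphaLISA after 16 hr, decreased signal indicating inhibition.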
DT40 TDP1 no CPT – qHTS for Inhibitors of human tyrosyl-DNA phosphodiesterase 1 (TDP1): qHTS in cells in absence of CPT; DT40 Tdp1-/- hTDP1 cells, no CPT, ATP luminescence, 48 h; Potency, µM (series often up to 46.2 µM), for inactives: at the top dose activity change, negative = growth inhibition, most hits filed as inhibitors; hit rate 15% among 420,000; AID 686978, 2013; note: potency is the fitted concentration of half-maximal effect; nearly all actives have a fitted effect of over 55% in size
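No-CPT arm: Tdp1-/-;hTDP1 DT40 cells (400/well) plus compounds, incubated ≥48 hr at 37 °C. Readout CellTiter-Glo luminescence.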
* marks the source's active call; other numbers are inactive results; u = inconclusive; x = not tested or not shown; [ ] = remark or other dose. Unless noted, calls come from the whole dose curve; as a rule, active = well fitted curve in the direction sought with a large enough effect; inconclusive = small, poorly fitted or top-dose-only effect, or another doubt; inactive = no such curve, though single readings can be large; an effect the other way counts as inactive or inconclusive. % is set by controls: 0 for no effect and ±100 for the full control effect.

SMILES | ELG1 repair inh | TDP1 inh | Giardia kill | TDP1 cell CPT | IL1B secr inh | DT40 TDP1 no CPT
COc1ccc(-n2c(-c3cccc(F)c3)nc3c(cnn3-c3ccc(C)cc3)c2=O)cc1 | x | -2.3% | x | 18.4µM* | x | 25.9µM*
Cc1c(Cl)cccc1NS(=O)(=O)c1ccccc1 | x | x | -2.7 | -27.6% | -10.3 | -5.0%
CCCCCn1c(=N)n(CC(O)COc2ccccc2OC)c2ccccc21 (centres undefined) | u | -5.3% | -7.3 | 3.66µM* | -58.8* | 5.8µM*
COc1ccc(-c2csc(C(O)(c3ccccc3)C(F)(F)F)n2)cc1 (centres undefined) | x | x | x | u | 27.8 | u
CCN(CC(=O)N1CCN(Cc2ccccc2)CC1)S(=O)(=O)c1ccccc1 | -2.7% | 0.9% | -9.3 | -22.1% | 6.6 | u
CCOc1ccc(Oc2ccccc2NC(=O)CCc2nc3ccccc3c(=O)[nH]2)cc1 | x | x | x | 23.1µM* | 82.3 | 20.6µM*
COCCn1c(=O)c(-c2ccc(Cl)cc2)nc2cnc(OC)nc21 | x | x | x | 6.4% | x | u
CN(C(=O)CSc1nc2ncccc2o1)c1ccc(F)cc1 | x | 5.8% | x | 2.9% | x | -21.6%
Cc1cc(NS(=O)(=O)c2ccc(NC(=O)c3cc(-c4cccnc4)nc4ccc(Cl)cc34)cc2)no1 | -3.3% | 1.9% | -1.5 | 15.0% | 39.4 | 8.2%
CO[C@H]1[C@H](NC(=O)c2ccco2)c2ccccc2C12CCN(Cc1cnn(-c3ccccc3)c1)CC2 | x | x | x | 11.0%[9.04 µM] | x | -17.7%
CCOc1cc(/C=C2\C(=O)N(Cc3ccco3)C(C)=C2C(=O)OC)ccc1O | -15.8% | 2.4% | 1.3 | u | -104.6* | u
C=CCOc1ccccc1CNc1ccc2c(c1)OCCO2 | u | 5.3% | 2.9 | 14.6µM* | -75.0* | 11.6µM*
CCCCNC(=S)N(C)/N=C/c1ccc(OCC(=O)Nc2c(C)cc(C)cc2C)c(OC)c1 | u | 0.0% | 35.6 | 13µM* | -9.4 | 8.2µM*
COc1ccc2c(c1)[C@H]1[C@H](CO2)[C@H](c2ccccc2)[C@]2(C)C(=O)Nc3cc(F)ccc3C(=O)N12 | -16.2% | 4.1% | 3.4 | u | u | 18.4µM*
CN(C)CCNC(=O)c1cc2sc3ccccc3c2s1 | u | 1.1% | -0.2 | u | -70.9* | 23.1µM*
O=C(Nc1ccc(N2CCCC2)c(Cl)c1)c1ccc2c(c1)OCCO2 | x | x | -19.5 | u | -64.2* | 20.6µM*
Cn1c(=O)cc(SCC(=O)N2CCN(c3ccccc3F)CC2)c2ccc(Cl)cc21 | x | 0.0% | x | u | x | u
Cc1ccc(Oc2ccc(NC(=O)Cn3ccsc3=N)cc2)cc1 | -19.4% | 4.5% | 11.4 | u | -100.1* | u
COc1ccc(Cn2ccc3nc(C)c(C(=O)N4CCN(c5cccc(OC)c5)CC4)cc3c2=O)cc1 | x | 11.0% | x | 14.6µM* | x | u
CCOC(=O)c1c(C)[nH]c(C(=O)OCc2csc(CC(=O)Nc3ccccc3C)n2)c1C | u | x | 8.8 | 16.4µM* | 1.3 | 13µM*
CCOC(=O)C1=C(C)NC2=C(C(=O)CCC2)C1c1cccs1 (centres undefined) | 15.0% | 2.2% | 2.5 | 6.1% | 11.6 | -25.8%
COc1ccc(NC(=O)C2Cc3c(-c4ccc(NC(C)=O)cc4)ccnc3O2)cn1 (centres undefined) | x | x | x | 8.2µM* | -22.2 | 11.6µM*
COc1cc(/C=N/NC(=O)c2ccncc2)ccc1OCC(=O)Nc1ccc(C)c(C)c1 | u | x | 2.5 | u | 17.0 | u
NC(COCc1ccccc1)c1csc(Nc2cc(NCCCO)ncn2)n1 (centres undefined) | x | x | x | u | -29.0 | u
O=C(NCc1nnnn1-c1ccc(F)cc1)c1ccc(S(=O)(=O)N2CCOCC2)cc1 | x | x | x | -16.9% | 12.8 | u
SMILES | ELG1 repair inh | TDP1 inh | Giardia kill | TDP1 cell CPT | IL1B secr inh | DT40 TDP1 no CPT
O=C(CN1C(=O)NC2(CCOc3ccccc32)C1=O)NCCc1ccccc1 (centres undefined) | 18.3% | 0.5% | -1.0 | 7.9% | 8.9 | 5.6%
Cc1ccc(CCNC(=O)C2CCCN(C(=O)c3cc4sccc4n3C)C2)cc1 (centres undefined) | u | 4.5% | -0.3 | -28.6% | -26.2 | u
CCN(CC(=O)Nc1c(F)cccc1F)C(=O)CNC(=O)C1CCCCC1 | 21.5% | -5.9% | 38.6 | -5.3% | 18.5 | -7.1%
COc1ccc2c(c1)c1c(c(=O)n(-c3cccc(C)c3)c(=O)n1Cc1cccc(Cl)c1)n2C | x | 2.8% | x | 7.31µM* | x | 5.8µM*
Fc1cccc(Cc2c(-c3ccccc3)nc3c4ccccc4ccn23)c1 | x | x | x | u | 5.4 | 16.4µM*
COc1ccc(-n2nnnc2SCC(=O)Nc2nnc(C)s2)cc1 | 2.2% | 1.8% | -11.7 | 6.31µM* | 20.2 | 5.62µM*
O=C(CN1C(=O)COc2ccc(S(=O)(=O)N3CCCCC3)cc21)NCCc1ccc(Cl)cc1 | x | 5.1% | x | u | x | 18.4µM*
O=C1CN(C(=O)COc2ccccc2)C(c2ccc(F)cc2)c2cc(Br)ccc2N1 (centres undefined) | x | 2.9% | x | u | x | u
CCOC(=O)c1ccc(NS(=O)(=O)c2ccc(-c3cc(C)no3)cc2)cc1 | x | 5.6% | x | u | x | u
O=c1c2cn[nH]c2nc(SCc2ccccc2F)n1-c1ccc(Br)cc1 | u | 7.9% | 8.5 | u | -149.1* | u
CC1(C)NC(=O)N(CC(=O)OCC(=O)c2ccc(Br)s2)C1=O | 0.0% | 0.8% | -23.7 | 11.0% | 15.2 | -21.0%
CCC(=O)NC(c1cccs1)c1cc([N+](=O)[O-])c2cccnc2c1O (centres undefined) | -14.3% | 3.7% | 10.0 | 20.6µM* | 32.1 | u
CC(=O)N1CCc2cc(CNC(=O)Nc3ccc(Br)c(C)c3)ccc21 | x | 1.8% | x | u | x | 3.0%
O=C(NC1CC2CCC(C1)N2Cc1ccccc1)c1ccccc1Cl (centres undefined) | -0.3% | x | -15.3 | -14.4% | -28.8 | -0.2%
CSc1ccc(C2c3[nH]c4ccccc4c3CCN2C(=O)CCc2ccccc2)cc1 (centres undefined) | x | 5.4% | x | -18.5% | x | -21.2%
CCOC(=O)C1=C(C)NC(C)=C(C(=O)OCC)C1C(=O)OCC(=O)NC1CCCCC1 | 10.3µM* | 0.5% | 11.8 | 25.9µM* | u | 23.1µM*
O=C(C1CCCN(S(=O)(=O)c2cccc3cccnc23)C1)N1CCc2ccccc21 (centres undefined) | u | 5.2% | 2.2 | 23.1µM* | 33.2 | 16.4µM*
